{
  "source": "the supplement of paper PMC8728848",
  "assay_in_all_cases": "glycan array binding signal (z-score within array); higher = stronger binding",
  "details_in_all_cases": "glycan notation: IUPAC condensed, linker removed",
  "key": {"Fuc(a1-2)Gal(b1-3)GalNAc": {"target": "Fuc(a1-2)Gal(b1-3)GalNAc", "how_it_was_run": "(§1)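 Negative Z-scores can be read as non-binding. The Z-score is calculated within each array and then averaged across arrays of one protein sequence at different concentrations or buffers and across linkers. Arrays, 3228 in all, were curated from the Consortium for Functional Glycomics database and kept only where the protein sequence was available.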"}, "[1]": {"target": "Fuc(a1-2)Gal6S(b1-4)Glc6S", "how_it_was_run": "as §1"}, "[2]": {"target": "Fuc(a1-3)[Gal3S(b1-4)]Glc", "how_it_was_run": "as §1"}, "[3]": {"target": "Fuc(a1-3)[Gal3S(b1-4)]Glc6S", "how_it_was_run": "as §1"}, "[4]": {"target": "Fuc(a1-3)[Gal3S(b1-4)]GlcNAc6S", "how_it_was_run": "as §1"}, "Gal(b1-3)Gal": {"target": "Gal(b1-3)Gal", "how_it_was_run": "as §1"}, "Gal(b1-3)GalNAc": {"target": "Gal(b1-3)GalNAc", "how_it_was_run": "as §1"}, "[5]": {"target": "Gal(b1-3)GalNAc(b1-3)Gal(b1-4)Glc", "how_it_was_run": "as §1"}, "Gal3S(b1-4)Glc6S": {"target": "Gal3S(b1-4)Glc6S", "how_it_was_run": "as §1"}, "Gal3S(b1-4)GlcNAc6S": {"target": "Gal3S(b1-4)GlcNAc6S", "how_it_was_run": "as §1"}, "Gal3S6S(b1-4)GlcNAc6S": {"target": "Gal3S6S(b1-4)GlcNAc6S", "how_it_was_run": "as §1"}, "Gal4S6S(b1-4)GlcNAc": {"target": "Gal4S6S(b1-4)GlcNAc", "how_it_was_run": "as §1"}, "Gal6S(b1-4)Glc6S": {"target": "Gal6S(b1-4)Glc6S", "how_it_was_run": "as §1"}, "Glc(a1-4)Glc": {"target": "Glc(a1-4)Glc", "how_it_was_run": "as §1"}, "Glc(a1-6)Glc(a1-6)Glc": {"target": "Glc(a1-6)Glc(a1-6)Glc", "how_it_was_run": "as §1"}, "[6]": {"target": "GlcNAc(a1-6)Gal(b1-4)GlcNAc", "how_it_was_run": "as §1"}, "[7]": {"target": "Neu5Ac(a2-3)Gal(b1-3)[Neu5Ac(a2-3)Gal(b1-4)]GlcNAc", "how_it_was_run": "as §1"}, "[8]": {"target": "Neu5Ac(a2-3)Gal(b1-3)[Neu5Ac(a2-6)]GalNAc", "how_it_was_run": "as §1"}, "[9]": {"target": "Neu5Ac(a2-3)[GalNAc(b1-4)]Gal(b1-4)GlcNAc", "how_it_was_run": "as §1"}, "[10]": {"target": "Neu5Ac(a2-6)Gal(b1-4)GlcNAc(b1-3)Gal(b1-4)[Fuc(a1-3)]GlcNAc(b1-3)Gal(b1-4)[Fuc(a1-3)]GlcNAc", "how_it_was_run": "as §1"}, "[11]": {"target": "Neu5Ac(a2-8)Neu5Ac(a2-3)[GalNAc(b1-4)]Gal(b1-4)Glc", "how_it_was_run": "as §1"}},
  "note": "Only a selection was taken, and the strongest signals are over-represented in it overall.",
  "data": [
    {"binder": "NKp30 (Homo sapiens), O14931 (protein) LWVSQPPEIRTLEGSSAFLPCSFNASQGRLAIGSVTWFRDEVVPGKEVRNGTPEFRGRLAPLASSRFLHDHQAELHIRDVRGHDASIYVCRVEVLGLGVGTGNGTRLVVEKEHPQLG", "values": [
      {"measurement": "glycan array binding signal (z-score)", "setting": "Fuc(a1-2)Gal(b1-3)GalNAc", "value": -0.862},
      {"measurement": "glycan array binding signal (z-score)", "setting": "[1]", "value": 2.23},
      {"measurement": "glycan array binding signal (z-score)", "setting": "[2]", "value": 0.441},
      {"measurement": "glycan array binding signal (z-score)", "setting": "[3]", "value": 0.61},
      {"measurement": "glycan array binding signal (z-score)", "setting": "[4]", "value": 0.561},
      {"measurement": "glycan array binding signal (z-score)", "setting": "Gal(b1-3)Gal", "value": -0.378},
      {"measurement": "glycan array binding signal (z-score)", "setting": "Gal(b1-3)GalNAc", "value": -0.24},
      {"measurement": "glycan array binding signal (z-score)", "setting": "[5]", "value": -0.43},
      {"measurement": "glycan array binding signal (z-score)", "setting": "Gal3S(b1-4)Glc6S", "value": 2.3},
      {"measurement": "glycan array binding signal (z-score)", "setting": "Gal3S(b1-4)GlcNAc6S", "value": 2.56},
      {"measurement": "glycan array binding signal (z-score)", "setting": "Gal3S6S(b1-4)GlcNAc6S", "value": 2.38},
      {"measurement": "glycan array binding signal (z-score)", "setting": "Gal4S6S(b1-4)GlcNAc", "value": 2.56},
      {"measurement": "glycan array binding signal (z-score)", "setting": "Gal6S(b1-4)Glc6S", "value": 2.44},
      {"measurement": "glycan array binding signal (z-score)", "setting": "Glc(a1-4)Glc", "value": -0.398},
      {"measurement": "glycan array binding signal (z-score)", "setting": "Glc(a1-6)Glc(a1-6)Glc", "value": -0.195},
      {"measurement": "glycan array binding signal (z-score)", "setting": "[6]", "value": -0.667},
      {"measurement": "glycan array binding signal (z-score)", "setting": "[7]", "value": 0.776},
      {"measurement": "glycan array binding signal (z-score)", "setting": "[8]", "value": -0.06},
      {"measurement": "glycan array binding signal (z-score)", "setting": "[9]", "value": -0.354},
      {"measurement": "glycan array binding signal (z-score)", "setting": "[10]", "value": -0.472},
      {"measurement": "glycan array binding signal (z-score)", "setting": "[11]", "value": -0.18}
    ]}
  ]
}
